A short description of assay [1]: antimalarial activity against Dd2 strain (AID 2302;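 active means growth inhibition above 50% at the single 2 µM test dose, taken to imply half-maximal potency below 2 µM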;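 further: 0% = DMSO untreated growth and 100% = chloroquine plus artemisinin killed control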). To be noted: P. falciparum Dd2 in RBCs, LDH growth readout, 72 h; at 2 µM; stronger effect = higher value.
Assay [2] can be described thus: human hepatoma cell viability loss – ATP luminescence, cytotoxicity control for P. falciparum antimalarial project, primary screen (AID 2303;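 active means inhibition above 50%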;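 further: 0% = DMSO wells and 100% = digitonin-killed cells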). To be noted: HepG2 viability, 24-48 h, at 10 µM, stronger effect = higher value.
Assay [3] concerns the target L-lactate dehydrogenase (Plasmodium falciparum (isolate CDC / Honduras)) (UniProt Q27743). The experiment in a line: PfLDH activity inhibition – cell lysate, 3D7 strain, counter-screen for P. falciparum growth inhibition project (AID 2304).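 Further: 0% = vehicle and 100% = reference inhibitor.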 To be noted: P. falciparum 3D7 crude extract, LDH APAD/NBT absorbance; at 2 µM; stronger effect = higher value. A general note: The purpose of a counterscreen is to sort out artefacts and off-target activity.

Assay [4] in a line: inhibition of 3D7 malaria parasite growth – strain 3D7 (AID 2306).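 Further: 0% = DMSO wells and 100% = chloroquine plus artemisinin control wells.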 To be noted: P. falciparum 3D7 erythrocytic growth, LDH absorbance, 72 h; at 2 µM; stronger effect = higher value.
In assay [5] the target is Calcium-dependent protein kinase 1 (Plasmodium falciparum (isolate 3D7)) (UniProt P62344). The experiment in a line: PfCDPK1 kinase inhibitors, biochemical, TCAMS library (AID 1159585; cut-off not given, nearly all actives have IC50 up to about 0.98 µM;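 further: inhibitors leave more ATP so luminescence rises with inhibition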). To be noted: recombinant PfCDPK1, Kinase-Glo ATP depletion luminescence. For orientation: Kinase-Glo measures the ATP left after a reaction by luminescence.
Assay [6] deals with Plasmodium falciparum protein kinase 6 (PK6, PF3D7_1337100) (UniProt Q8IDW1). The experiment in a line: PfPK6 kinase inhibitors, biochemical, TCAMS library (AID 1159586). Particulars: recombinant PfPK6, Kinase-Glo ATP depletion luminescence.
Assay [7] concerns the target Protein kinase 7 (PK7), Plasmodium falciparum 3D7 (PF3D7_0213400) (UniProt Q7YTF7). Put plainly: inhibition of Plasmodium PK7 catalytic activity – biochemical, TCAMS antimalarial set, Kinase-Glo luminescence (AID 1159587). To be noted: recombinant PfPK7, Kinase-Glo ATP depletion luminescence.
Assay [8] addresses Calcium-dependent protein kinase 4 (Plasmodium falciparum (isolate 3D7)) (UniProt Q8IBS5). Put plainly: PfCDPK4 kinase inhibitors, biochemical, TCAMS library (AID 1159588; cut-off not given, nearly all actives have IC50 up to about 0.91 µM). To be noted: recombinant PfCDPK4, Kinase-Glo ATP depletion luminescence.

Unmarked numbers belong to inactive results. For some of these results: Entries with a potency or affinity are not part of this list. The source made the active and inactive calls. Unless noted, how the calls were made is not given here.

Chain of Protein kinase 7 (PK7), Plasmodium falciparum 3D7 (PF3D7_0213400) (Q7YTF7 1-343): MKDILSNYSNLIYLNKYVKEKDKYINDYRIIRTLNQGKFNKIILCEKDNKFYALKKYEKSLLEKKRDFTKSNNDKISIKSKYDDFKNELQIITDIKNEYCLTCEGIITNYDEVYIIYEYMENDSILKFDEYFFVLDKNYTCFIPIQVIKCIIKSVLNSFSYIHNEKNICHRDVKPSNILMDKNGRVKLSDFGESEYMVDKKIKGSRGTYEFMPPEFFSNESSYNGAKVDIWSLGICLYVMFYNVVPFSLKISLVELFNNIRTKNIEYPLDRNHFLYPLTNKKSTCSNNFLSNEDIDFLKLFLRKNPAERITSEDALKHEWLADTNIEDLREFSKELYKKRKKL
Chain of Calcium-dependent protein kinase 4 (Plasmodium falciparum (isolate 3D7)) (Q8IBS5 whole entry, looked up): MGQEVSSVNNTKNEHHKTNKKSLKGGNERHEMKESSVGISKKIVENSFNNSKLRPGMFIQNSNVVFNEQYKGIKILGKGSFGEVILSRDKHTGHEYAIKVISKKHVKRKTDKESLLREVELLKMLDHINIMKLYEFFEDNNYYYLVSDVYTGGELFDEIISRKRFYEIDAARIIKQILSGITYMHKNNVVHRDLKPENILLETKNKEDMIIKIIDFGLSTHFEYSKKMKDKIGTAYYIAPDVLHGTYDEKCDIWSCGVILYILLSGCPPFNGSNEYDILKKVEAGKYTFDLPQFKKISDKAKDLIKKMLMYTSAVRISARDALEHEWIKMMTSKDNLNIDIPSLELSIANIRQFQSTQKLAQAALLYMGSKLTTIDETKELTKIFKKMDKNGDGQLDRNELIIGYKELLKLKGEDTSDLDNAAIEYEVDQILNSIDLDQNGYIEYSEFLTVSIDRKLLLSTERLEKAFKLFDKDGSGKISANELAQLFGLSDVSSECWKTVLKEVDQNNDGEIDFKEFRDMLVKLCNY
Chain of Calcium-dependent protein kinase 1 (Plasmodium falciparum (isolate 3D7)) (P62344 whole entry, looked up): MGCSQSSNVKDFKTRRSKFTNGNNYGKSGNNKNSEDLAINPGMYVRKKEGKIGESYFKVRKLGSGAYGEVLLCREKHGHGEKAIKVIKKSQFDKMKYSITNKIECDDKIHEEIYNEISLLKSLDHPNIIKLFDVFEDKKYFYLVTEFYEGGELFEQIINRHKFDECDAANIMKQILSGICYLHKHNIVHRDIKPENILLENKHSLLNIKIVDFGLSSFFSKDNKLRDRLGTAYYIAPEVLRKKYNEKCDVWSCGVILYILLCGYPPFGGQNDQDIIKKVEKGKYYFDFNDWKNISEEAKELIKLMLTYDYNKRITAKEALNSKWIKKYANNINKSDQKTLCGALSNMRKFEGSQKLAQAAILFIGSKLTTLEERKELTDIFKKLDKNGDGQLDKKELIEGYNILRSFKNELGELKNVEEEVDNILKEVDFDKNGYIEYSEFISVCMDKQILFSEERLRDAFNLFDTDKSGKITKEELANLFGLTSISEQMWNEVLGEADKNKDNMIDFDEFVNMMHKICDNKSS
Chain of Plasmodium falciparum protein kinase 6 (PK6, PF3D7_1337100) (Q8IDW1 1-305): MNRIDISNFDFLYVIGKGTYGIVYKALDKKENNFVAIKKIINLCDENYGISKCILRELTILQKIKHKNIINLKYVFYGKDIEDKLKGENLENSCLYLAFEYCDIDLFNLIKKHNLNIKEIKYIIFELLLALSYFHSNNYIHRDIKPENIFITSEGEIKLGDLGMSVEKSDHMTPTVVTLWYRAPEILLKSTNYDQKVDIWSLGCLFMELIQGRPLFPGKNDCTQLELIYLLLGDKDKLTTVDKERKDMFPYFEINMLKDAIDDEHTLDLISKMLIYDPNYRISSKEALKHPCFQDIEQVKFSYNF
Chain of L-lactate dehydrogenase (Plasmodium falciparum (isolate CDC / Honduras)) (Q27743 whole entry, looked up): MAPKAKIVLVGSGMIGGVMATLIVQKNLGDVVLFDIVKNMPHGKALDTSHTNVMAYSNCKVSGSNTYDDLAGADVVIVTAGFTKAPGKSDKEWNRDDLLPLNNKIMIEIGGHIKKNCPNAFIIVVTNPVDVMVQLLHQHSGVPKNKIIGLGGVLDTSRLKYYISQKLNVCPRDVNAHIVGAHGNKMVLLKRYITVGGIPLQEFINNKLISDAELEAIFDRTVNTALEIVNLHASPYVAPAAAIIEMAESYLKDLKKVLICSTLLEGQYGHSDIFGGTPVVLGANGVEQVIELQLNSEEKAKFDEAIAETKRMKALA

Usually inhibition stands for the relative decrease from the control value, in per cent. On to `CS(=O)(=O)c1ccc2c(c1)CCN(CCC1CCC(NC(=O)C(=Cc3cccc(C#N)c3)c3ccc(-c4ccccc4)cc3)CC1)CC2` (stereo not given), for which the growth inhibition is 13% in assay [1] and 99% (active) in assay [4]. Besides, the inhibition in assay [2] is 24%; in assay [3], -6%. The outcome in assay [5], in assay [6], in assay [7] and in assay [8] was inactive.
With `O=C(Nc1ccc(Cl)cc1)Nc1cccc(-c2ccc(-c3nc4ccc(F)cc4[nH]3)cc2)c1`, the growth inhibition in assay [1] was 99% (active); in assay [4], 101% (active). Moreover, the inhibition in assay [2] is 73% (active); in assay [3], -1%. The outcome in assay [5], in assay [6], in assay [7] and in assay [8] was inactive.
Consider `CC(=O)Oc1c(C(=O)C2CCC(C(C)(C)C)CC2)c(OC(C)=O)c2ccccc2c1OC(C)=O` (stereo not given), for which the growth inhibition in assay [1] and in assay [4] was 96% (active) in each case. Also, the inhibition was 9% in assay [2] and 2% in assay [3]. Further, the result in assay [5], in assay [6], in assay [7] and in assay [8] was inactive.
Take `O=C(NC1CCC(N2CCC(c3ccccc3C(F)(F)F)CC2)CC1)c1cc2ccccc2[nH]1` (stereo not given): the growth inhibition was 98% (active) in assay [1] and 100% (active) in assay [4]. Besides, the inhibition was 80% (active) in assay [2] and -5% in assay [3]. Further, the outcome in assay [5], in assay [6], in assay [7] and in assay [8] was inactive.
Regarding `Oc1ccc(CCNc2nc(NCc3cccc(-c4cc(C(F)(F)F)ccc4Cl)c3)nc(N3CCNCC3)n2)cc1`, the growth inhibition in assay [1] was 8%; in assay [4], 90% (active). For the same molecule, the inhibition is 33% in assay [2] and 0% in assay [3]. The result in assay [5], in assay [6], in assay [7] and in assay [8] was inactive.
As to `N#Cc1ccc2c(c1)CN(CCC1CCC(NC(=O)c3cc4cc(OC(F)(F)F)ccc4[nH]3)CC1)CC2` (stereo not given), the growth inhibition in assay [1] was 19%; in assay [4] it was 101% (active). Moreover, the inhibition in assay [2] and in assay [3] was 4% each time. Moreover, the result in assay [5], in assay [6], in assay [7] and in assay [8] was inactive.
As to `CCOC(=O)NCC(=O)Nc1cccc(-c2cccc(-c3nc4ccc(C(F)(F)F)cc4[nH]3)c2)c1`, the results for the growth inhibition in assay [1] and in assay [4] were 34% and 91% (active), respectively. Besides, the inhibition in assay [2] is 59% (active); in assay [3], -2%. For the same molecule, the outcome in assay [5], in assay [6], in assay [7] and in assay [8] was inactive.
Consider `Cc1cccc2[nH]c(-c3ccc(-c4cccc(NC(=O)c5cncn5C)c4)cc3)nc12`, for which the growth inhibition is 1% in assay [1] and 100% (active) in assay [4]. The inhibition in assay [2] and in assay [3] was 2% in each case. Besides, the outcome in assay [5], in assay [6], in assay [7] and in assay [8] was inactive.
As for `O=C(/C=C/c1ccc(Cl)c(Cl)c1)NCCCCCN1CCC(C(=O)Nc2ccc(Cl)cc2)CC1`, the figures for the growth inhibition in assay [1] and in assay [4] were -1% and 100% (active), respectively. Further, the inhibition in assay [2] was 42%; in assay [3], 8%. The outcome in assay [5], in assay [6], in assay [7] and in assay [8] was inactive.
For the molecule `Fc1ccc2c(NN=CC=Cc3ccccc3)ccnc2c1`, the growth inhibition in assay [1] is 98% (active); in assay [4], 101% (active). The inhibition in assay [2] was -2%; in assay [3], -3%. The result in assay [5], in assay [6], in assay [7] and in assay [8] was inactive.
As to `CC(C(=O)N1CCCC1)N1CCN(C(c2ccccc2)c2ccccc2)CC1` (stereo not given), the growth inhibition was 56% (active) in assay [1] and 82% (active) in assay [4]. Moreover, the inhibition in assay [2] was -2%; in assay [3] it was 3%. Also, the outcome in assay [5], in assay [6], in assay [7] and in assay [8] was inactive.
For the molecule `Cc1cccc(CN2CCC(C(=O)Nc3ccc(-c4nc5ccccc5[nH]4)cc3)CC2)n1`, the growth inhibition in assay [1] was 3%; in assay [4], 96% (active). In addition, the figures for the inhibition in assay [2] and in assay [3] were -9% and 6%, respectively. The result in assay [5], in assay [6], in assay [7] and in assay [8] was inactive.
As for `COc1cc(C(=O)N2CCOC(CCN3CCC[C@H]3C(=O)Nc3ccccc3)(c3ccc(Cl)c(Cl)c3)C2)cc(OC)c1OC` (stereo not given in full), the figures for the growth inhibition in assay [1] and in assay [4] were 88% (active) and 98% (active), respectively. Further, the inhibition in assay [2] was 3%; in assay [3], -2%. Moreover, the result in assay [5], in assay [6], in assay [7] and in assay [8] was inactive.
With `CC(=O)Nc1ccc(C(=O)Nc2cccc(-c3ccc(-c4nc5ccccc5[nH]4)cc3)c2)cn1`, the growth inhibition in assay [1] was 93% (active); in assay [4], 100% (active). Besides, the inhibition in assay [2] is 12%; in assay [3] it was 0%. The result in assay [5], in assay [6], in assay [7] and in assay [8] was inactive.
Consider `C[C@@H](N=C(Nc1ccc(-c2ccccc2)cc1)Nc1ccc(C#N)cc1O)c1ccc(Br)cc1`, for which the growth inhibition was 95% (active) in assay [1] and 99% (active) in assay [4]. For the same molecule, the inhibition in assay [2] was 9%; in assay [3], 2%. In addition, the outcome in assay [5], in assay [6], in assay [7] and in assay [8] was inactive.
Turning to `COc1cccc(-c2cc(C(F)(F)F)n3ncc(C(=O)Nc4cc(C)ccc4O)c3n2)c1`, the figures for the growth inhibition in assay [1] and in assay [4] were 99% (active) and 98% (active), respectively. Besides, the inhibition was -4% in assay [2] and 3% in assay [3]. Also, the outcome in assay [5], in assay [6], in assay [7] and in assay [8] was inactive.
As for `CCN(CCCN1CCCCC1)c1cc(C)nc(Nc2ccc3c(c2)CCC3)n1`, the growth inhibition in assay [1] was 93% (active); in assay [4], 100% (active). Further, the inhibition in assay [2] is 32%; in assay [3], 5%. Moreover, the outcome in assay [5], in assay [6], in assay [7] and in assay [8] was inactive.
For the molecule `CCc1c(CCNCC/C=C/CCNCCc2ccc(OC)c(OC)c2CC)ccc(OC)c1OC`, the growth inhibition is 7% in assay [1] and 100% (active) in assay [4]. Besides, the values for the inhibition in assay [2] and in assay [3] were 41% and 3%, respectively. The outcome in assay [5], in assay [6], in assay [7] and in assay [8] was inactive.
Consider `CCCCOc1cc(C)nc2ccc(NC(=O)COCC(=O)Nc3ccc4nc(C)cc(OCCCC)c4c3)cc12`, for which the growth inhibition is 28% in assay [1] and 90% (active) in assay [4]. Further, the inhibition in assay [2] was -11%; in assay [3] it was -3%. In addition, the outcome in assay [5], in assay [6], in assay [7] and in assay [8] was inactive.
Take `COc1ccc2c(OC)c(CNCCCCCCNCc3ccc4cc(OC)ccc4c3OC)ccc2c1`: the figures for the growth inhibition in assay [1] and in assay [4] were 49% and 98% (active), respectively. For the same molecule, the inhibition is 100% (active) in assay [2] and 4% in assay [3]. Also, the result in assay [5], in assay [6], in assay [7] and in assay [8] was inactive.

The values above are taken from PubChem BioAssay.
